ChEMBL document CHEMBL1961873, “Compounds: GSK PKIS; Assays: Nanosyn kinase panel” (2012)

Tests used:
[1] = biological target: Protein kinase C gamma type (Homo sapiens) (UniProt P05129); details: at 1 µM;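 further: each value is an averaged percent inhibition of the enzyme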
[2] = biological target: T1, Protein kinase C iota type (Homo sapiens) (UniProt P41743); details: at 0.1 µM
T1 sequence (whole entry): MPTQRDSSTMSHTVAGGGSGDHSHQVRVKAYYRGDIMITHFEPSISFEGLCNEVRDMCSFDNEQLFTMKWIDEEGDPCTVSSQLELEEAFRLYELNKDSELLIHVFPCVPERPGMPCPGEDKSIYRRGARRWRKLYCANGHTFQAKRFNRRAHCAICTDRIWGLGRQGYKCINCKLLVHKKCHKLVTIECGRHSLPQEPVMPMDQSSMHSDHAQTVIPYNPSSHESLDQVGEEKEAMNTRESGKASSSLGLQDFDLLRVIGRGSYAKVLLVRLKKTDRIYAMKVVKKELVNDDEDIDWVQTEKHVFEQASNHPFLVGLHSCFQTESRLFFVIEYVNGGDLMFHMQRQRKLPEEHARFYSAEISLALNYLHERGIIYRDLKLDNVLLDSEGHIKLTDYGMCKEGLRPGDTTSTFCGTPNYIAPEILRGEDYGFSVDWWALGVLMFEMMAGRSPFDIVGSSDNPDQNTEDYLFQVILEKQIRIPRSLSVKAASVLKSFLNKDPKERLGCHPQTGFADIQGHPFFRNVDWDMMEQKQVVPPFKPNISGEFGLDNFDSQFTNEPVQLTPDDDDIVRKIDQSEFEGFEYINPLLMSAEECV

[3] = biological target: T1, Protein kinase C iota type (Homo sapiens); details: at 1 µM
[4] = biological target: Protein kinase C theta type (Homo sapiens) (UniProt Q04759); details: at 0.1 µM
[5] = biological target: Protein kinase C theta type (Homo sapiens) (UniProt Q04759); details: at 1 µM
[6] = biological target: Protein kinase C beta type (Homo sapiens) (UniProt P05771); details: at 0.1 µM
[7] = biological target: Protein kinase C beta type (Homo sapiens) (UniProt P05771); details: at 1 µM
[8] = biological target: T2, Serine/threonine-protein kinase D1 (Homo sapiens) (UniProt Q15139); details: at 0.1 µM
T2 sequence (whole entry): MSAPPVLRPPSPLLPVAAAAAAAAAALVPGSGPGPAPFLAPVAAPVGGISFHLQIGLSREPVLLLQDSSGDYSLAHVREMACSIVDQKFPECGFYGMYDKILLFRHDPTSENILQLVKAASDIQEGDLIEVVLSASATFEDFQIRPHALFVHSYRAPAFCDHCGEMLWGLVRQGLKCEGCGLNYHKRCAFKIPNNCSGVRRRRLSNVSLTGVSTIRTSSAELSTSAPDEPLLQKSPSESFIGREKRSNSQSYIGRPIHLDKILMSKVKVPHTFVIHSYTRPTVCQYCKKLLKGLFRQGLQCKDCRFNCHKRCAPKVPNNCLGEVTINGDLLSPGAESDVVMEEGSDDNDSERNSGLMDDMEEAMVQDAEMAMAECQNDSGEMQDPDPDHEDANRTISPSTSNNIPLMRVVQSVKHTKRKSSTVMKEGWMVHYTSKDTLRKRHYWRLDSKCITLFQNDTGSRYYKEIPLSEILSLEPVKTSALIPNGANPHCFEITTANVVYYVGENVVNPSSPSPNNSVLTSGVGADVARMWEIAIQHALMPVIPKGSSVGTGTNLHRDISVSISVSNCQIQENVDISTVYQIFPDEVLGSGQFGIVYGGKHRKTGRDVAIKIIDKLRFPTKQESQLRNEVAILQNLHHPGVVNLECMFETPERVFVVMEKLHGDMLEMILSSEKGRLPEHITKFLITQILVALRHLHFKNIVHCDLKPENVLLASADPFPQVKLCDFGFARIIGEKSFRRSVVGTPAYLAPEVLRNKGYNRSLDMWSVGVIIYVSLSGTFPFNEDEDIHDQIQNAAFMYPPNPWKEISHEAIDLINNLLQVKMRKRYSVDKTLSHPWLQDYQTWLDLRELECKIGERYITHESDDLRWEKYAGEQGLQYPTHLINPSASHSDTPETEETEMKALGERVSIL

[9] = biological target: T2, Serine/threonine-protein kinase D1 (Homo sapiens); details: at 1 µM
[10] = biological target: T3, Serine/threonine-protein kinase D2 (Homo sapiens) (UniProt Q9BZL6); details: at 0.1 µM
T3 sequence (whole entry): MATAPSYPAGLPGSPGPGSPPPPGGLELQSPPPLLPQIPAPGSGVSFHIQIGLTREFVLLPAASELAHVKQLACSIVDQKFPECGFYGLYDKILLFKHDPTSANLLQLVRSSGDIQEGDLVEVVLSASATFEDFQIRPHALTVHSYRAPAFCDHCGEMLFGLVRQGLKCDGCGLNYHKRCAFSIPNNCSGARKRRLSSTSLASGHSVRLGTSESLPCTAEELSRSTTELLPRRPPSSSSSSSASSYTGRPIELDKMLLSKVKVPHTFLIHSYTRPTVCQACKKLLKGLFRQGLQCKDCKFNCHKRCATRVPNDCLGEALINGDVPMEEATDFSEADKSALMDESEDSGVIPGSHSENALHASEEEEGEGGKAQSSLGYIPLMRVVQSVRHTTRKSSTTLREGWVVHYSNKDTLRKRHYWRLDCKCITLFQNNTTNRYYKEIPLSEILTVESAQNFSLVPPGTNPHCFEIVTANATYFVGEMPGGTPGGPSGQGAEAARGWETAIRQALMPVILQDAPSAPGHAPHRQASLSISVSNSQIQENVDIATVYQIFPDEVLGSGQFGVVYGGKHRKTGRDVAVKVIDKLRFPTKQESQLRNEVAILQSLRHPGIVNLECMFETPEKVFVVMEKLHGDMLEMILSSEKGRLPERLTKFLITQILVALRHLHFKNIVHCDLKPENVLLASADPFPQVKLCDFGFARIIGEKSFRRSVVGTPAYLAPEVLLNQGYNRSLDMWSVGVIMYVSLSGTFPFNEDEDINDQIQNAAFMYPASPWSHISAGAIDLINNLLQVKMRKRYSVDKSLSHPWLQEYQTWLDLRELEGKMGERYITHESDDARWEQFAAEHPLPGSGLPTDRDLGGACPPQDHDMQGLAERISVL

[11] = biological target: T3, Serine/threonine-protein kinase D2 (Homo sapiens); details: at 1 µM
[12] = biological target: T4, Serine/threonine-protein kinase D3 (Homo sapiens) (UniProt O94806); details: at 0.1 µM
T4 sequence (whole entry): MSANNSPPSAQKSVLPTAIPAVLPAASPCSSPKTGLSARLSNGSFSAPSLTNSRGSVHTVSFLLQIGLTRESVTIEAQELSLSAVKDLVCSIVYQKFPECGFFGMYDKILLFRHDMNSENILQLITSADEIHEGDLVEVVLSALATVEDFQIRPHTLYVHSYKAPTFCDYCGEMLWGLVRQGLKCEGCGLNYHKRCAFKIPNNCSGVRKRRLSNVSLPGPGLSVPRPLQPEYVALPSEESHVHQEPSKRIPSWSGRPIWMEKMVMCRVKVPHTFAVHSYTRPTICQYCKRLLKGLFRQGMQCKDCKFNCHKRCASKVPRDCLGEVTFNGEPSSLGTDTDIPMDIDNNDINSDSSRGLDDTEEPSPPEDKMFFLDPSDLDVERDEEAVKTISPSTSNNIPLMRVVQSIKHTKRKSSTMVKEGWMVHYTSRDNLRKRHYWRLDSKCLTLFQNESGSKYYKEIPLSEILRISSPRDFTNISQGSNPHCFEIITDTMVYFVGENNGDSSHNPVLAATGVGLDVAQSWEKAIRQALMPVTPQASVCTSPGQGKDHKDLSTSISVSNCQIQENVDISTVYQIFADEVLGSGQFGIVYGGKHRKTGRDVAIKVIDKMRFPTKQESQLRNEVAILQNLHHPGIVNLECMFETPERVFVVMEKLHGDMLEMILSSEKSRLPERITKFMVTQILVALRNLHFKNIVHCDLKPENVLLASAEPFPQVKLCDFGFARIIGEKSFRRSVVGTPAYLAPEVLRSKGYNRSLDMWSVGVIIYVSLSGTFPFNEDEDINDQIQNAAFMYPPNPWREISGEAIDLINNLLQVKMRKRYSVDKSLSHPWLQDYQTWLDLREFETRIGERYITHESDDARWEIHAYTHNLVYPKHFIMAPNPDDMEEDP

[13] = biological target: T4, Serine/threonine-protein kinase D3 (Homo sapiens); details: at 1 µM
[14] = biological target: T5, cGMP-dependent protein kinase 1 (Homo sapiens) (UniProt Q13976); details: at 0.1 µM
T5 sequence (whole entry): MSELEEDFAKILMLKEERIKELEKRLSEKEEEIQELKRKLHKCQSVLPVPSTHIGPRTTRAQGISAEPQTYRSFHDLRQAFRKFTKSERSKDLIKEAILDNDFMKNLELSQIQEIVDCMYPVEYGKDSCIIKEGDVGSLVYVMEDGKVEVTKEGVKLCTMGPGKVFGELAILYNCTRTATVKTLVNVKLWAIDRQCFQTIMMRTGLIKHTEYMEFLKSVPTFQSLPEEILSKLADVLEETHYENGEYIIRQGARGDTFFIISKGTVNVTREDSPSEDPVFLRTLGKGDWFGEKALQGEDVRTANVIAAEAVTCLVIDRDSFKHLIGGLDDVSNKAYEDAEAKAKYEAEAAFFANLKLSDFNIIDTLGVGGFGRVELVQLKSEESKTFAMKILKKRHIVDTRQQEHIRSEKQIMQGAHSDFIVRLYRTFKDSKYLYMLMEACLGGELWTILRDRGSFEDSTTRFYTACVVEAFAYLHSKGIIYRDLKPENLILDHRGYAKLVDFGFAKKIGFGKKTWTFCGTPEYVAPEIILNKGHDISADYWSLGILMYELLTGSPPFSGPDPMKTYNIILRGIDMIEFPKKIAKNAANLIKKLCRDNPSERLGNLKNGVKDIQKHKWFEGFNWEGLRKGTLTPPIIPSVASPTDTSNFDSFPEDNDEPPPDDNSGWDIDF

[15] = biological target: T5, cGMP-dependent protein kinase 1 (Homo sapiens); details: at 1 µM
[16] = biological target: T6, cGMP-dependent protein kinase 2 (Homo sapiens) (UniProt Q13237); details: at 0.1 µM
T6 sequence (whole entry): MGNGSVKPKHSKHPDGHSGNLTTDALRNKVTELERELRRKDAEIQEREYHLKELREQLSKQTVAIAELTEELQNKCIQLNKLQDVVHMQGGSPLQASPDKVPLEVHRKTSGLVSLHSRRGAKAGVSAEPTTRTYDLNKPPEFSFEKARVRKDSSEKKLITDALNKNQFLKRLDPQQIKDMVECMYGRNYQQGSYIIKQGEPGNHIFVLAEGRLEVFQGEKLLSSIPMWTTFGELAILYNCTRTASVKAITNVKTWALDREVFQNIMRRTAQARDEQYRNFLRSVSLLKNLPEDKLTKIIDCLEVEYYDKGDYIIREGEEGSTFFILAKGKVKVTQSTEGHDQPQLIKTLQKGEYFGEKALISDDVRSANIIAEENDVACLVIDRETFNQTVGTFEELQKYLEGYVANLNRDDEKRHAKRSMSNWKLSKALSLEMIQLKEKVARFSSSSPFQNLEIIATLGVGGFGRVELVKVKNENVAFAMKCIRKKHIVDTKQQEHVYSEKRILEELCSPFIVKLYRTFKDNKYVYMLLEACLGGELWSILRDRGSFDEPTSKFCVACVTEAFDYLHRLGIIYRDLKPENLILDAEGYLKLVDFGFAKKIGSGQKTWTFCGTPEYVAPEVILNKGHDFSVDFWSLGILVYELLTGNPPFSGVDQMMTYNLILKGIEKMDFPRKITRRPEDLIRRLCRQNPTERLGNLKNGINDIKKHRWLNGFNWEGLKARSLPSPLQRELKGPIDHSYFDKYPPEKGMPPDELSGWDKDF

[17] = biological target: T6, cGMP-dependent protein kinase 2 (Homo sapiens); details: at 1 µM
[18] = biological target: T7, cAMP-dependent protein kinase catalytic subunit PRKX (Homo sapiens) (UniProt P51817); details: at 0.1 µM
T7 sequence (whole entry): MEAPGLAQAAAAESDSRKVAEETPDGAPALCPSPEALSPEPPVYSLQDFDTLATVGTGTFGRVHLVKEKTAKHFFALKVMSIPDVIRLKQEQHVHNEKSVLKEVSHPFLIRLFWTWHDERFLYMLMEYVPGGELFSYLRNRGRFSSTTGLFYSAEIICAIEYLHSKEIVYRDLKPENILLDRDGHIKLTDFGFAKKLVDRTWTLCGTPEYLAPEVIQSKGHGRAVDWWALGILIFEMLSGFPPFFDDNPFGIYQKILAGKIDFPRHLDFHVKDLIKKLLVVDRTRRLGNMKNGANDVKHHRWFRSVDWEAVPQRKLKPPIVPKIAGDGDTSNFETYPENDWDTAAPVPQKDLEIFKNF

[19] = biological target: T7, cAMP-dependent protein kinase catalytic subunit PRKX (Homo sapiens); details: at 1 µM
[20] = biological target: Rho-associated protein kinase 1 (Homo sapiens) (UniProt Q13464); details: at 0.1 µM;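 further: values are mean percent inhibition of ROCK1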
Rho-associated protein kinase 1 (Homo sapiens), sequence (Q13464 2-1354 limits assumed): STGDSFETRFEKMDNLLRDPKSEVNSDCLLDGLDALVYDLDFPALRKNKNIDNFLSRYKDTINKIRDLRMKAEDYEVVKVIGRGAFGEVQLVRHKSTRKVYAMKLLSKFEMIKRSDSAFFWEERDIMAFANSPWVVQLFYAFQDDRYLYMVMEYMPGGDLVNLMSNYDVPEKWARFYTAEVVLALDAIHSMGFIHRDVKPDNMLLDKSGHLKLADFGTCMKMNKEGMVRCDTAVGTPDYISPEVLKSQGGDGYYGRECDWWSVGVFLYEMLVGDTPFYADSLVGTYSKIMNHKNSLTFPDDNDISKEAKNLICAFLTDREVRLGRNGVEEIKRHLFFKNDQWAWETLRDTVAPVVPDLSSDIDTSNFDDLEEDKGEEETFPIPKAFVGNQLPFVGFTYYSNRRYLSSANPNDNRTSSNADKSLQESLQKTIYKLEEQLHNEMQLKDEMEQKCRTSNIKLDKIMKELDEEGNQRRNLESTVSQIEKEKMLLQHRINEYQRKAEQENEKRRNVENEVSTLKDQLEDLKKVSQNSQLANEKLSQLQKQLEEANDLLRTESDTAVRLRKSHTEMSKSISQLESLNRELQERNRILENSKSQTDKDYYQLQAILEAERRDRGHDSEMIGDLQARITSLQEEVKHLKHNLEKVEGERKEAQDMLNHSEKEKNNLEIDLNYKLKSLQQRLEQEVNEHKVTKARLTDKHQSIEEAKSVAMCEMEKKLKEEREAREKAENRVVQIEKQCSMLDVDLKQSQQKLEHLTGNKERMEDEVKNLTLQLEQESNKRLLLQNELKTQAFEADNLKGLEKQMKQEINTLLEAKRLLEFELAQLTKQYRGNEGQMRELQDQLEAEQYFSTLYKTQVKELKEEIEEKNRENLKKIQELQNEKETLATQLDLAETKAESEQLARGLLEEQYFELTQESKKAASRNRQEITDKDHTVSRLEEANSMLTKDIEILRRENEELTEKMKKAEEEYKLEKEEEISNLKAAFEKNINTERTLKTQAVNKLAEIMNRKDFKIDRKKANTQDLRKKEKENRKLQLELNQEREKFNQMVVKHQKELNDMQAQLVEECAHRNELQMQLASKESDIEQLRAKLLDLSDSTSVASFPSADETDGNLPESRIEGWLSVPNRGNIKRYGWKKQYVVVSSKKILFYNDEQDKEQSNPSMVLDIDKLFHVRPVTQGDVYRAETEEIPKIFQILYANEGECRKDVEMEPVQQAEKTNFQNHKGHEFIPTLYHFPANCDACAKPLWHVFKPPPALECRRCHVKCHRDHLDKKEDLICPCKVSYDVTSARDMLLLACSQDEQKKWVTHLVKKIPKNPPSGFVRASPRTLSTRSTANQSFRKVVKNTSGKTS

Protein kinase C beta type (Homo sapiens), sequence (P05771 2-671 limits assumed): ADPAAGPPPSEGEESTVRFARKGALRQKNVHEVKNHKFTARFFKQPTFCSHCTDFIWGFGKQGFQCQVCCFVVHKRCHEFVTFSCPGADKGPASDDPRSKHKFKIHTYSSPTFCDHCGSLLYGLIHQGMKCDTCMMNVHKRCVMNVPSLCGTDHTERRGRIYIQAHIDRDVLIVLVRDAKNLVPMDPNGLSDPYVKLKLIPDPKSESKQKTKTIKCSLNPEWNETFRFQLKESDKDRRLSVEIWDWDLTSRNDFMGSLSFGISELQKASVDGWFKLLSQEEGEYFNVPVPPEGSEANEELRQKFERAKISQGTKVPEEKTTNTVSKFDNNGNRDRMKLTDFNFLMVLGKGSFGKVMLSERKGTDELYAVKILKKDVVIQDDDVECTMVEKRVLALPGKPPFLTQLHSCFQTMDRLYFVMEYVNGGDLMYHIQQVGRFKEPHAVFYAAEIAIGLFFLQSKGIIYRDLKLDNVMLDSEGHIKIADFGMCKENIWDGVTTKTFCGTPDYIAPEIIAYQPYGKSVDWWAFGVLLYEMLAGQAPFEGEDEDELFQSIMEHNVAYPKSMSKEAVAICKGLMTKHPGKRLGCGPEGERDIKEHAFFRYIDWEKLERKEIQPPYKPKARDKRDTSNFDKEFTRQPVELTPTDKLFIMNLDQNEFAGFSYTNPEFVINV
Protein kinase C theta type (Homo sapiens), sequence (Q04759 whole entry, looked up): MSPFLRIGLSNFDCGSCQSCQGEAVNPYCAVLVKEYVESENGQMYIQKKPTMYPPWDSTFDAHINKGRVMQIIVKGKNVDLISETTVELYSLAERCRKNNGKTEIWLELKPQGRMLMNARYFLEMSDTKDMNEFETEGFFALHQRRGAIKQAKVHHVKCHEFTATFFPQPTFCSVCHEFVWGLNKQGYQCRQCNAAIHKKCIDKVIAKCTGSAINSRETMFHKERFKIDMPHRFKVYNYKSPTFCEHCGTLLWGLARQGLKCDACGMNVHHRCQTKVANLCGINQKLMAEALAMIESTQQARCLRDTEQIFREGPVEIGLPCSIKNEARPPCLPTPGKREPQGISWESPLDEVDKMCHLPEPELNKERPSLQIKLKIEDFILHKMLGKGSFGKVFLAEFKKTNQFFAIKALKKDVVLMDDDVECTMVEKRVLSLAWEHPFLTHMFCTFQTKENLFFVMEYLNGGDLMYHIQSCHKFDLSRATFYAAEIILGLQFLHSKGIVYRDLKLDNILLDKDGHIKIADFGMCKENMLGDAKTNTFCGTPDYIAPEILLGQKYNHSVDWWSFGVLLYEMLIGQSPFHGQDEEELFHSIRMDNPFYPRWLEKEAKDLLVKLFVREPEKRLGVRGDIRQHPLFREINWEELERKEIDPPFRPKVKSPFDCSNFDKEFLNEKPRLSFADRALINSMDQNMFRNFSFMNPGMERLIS

Compound | inhibition [1] [%] | inhibition [2] [%] | inhibition [3] [%] | inhibition [4] [%] | inhibition [5] [%] | inhibition [6] [%] | inhibition [7] [%] | inhibition [8] [%] | inhibition [9] [%] | inhibition [10] [%] | inhibition [11] [%] | inhibition [12] [%] | inhibition [13] [%] | inhibition [14] [%] | inhibition [15] [%] | inhibition [16] [%] | inhibition [17] [%] | inhibition [18] [%] | inhibition [19] [%] | inhibition [20] [%]
Cc1ccc(NC(=O)c2ccnc(N3CCCC3)c2)cc1-c1ccc(C(=O)NCC2CC2)cc1 | 2.77 | 2.01 | 3.68 | 1.28 | 3.17 | 1.24 | 2.94 | 3.07 | 9.98 | 2.95 | 9.48 | 3.21 | 10.1 | 2.12 | 6.39 | 3.92 | 6.54 | 1.47 | 2.53 | 10
O=C1Nc2ccc(C(=O)c3ccco3)cc2C1=Cc1cc(Cl)c(O)c(Cl)c1 | 6.26 | 4.4 | -0.01 | 2.45 | 7.59 | 1.83 | 3.01 | 2.76 | 6.32 | 2.72 | 5.54 | 3.68 | 6.98 | 1.67 | 4.46 | 1.29 | 5.93 | 1.34 | 2.91 | 1.44
